This excerpt belongs to a sample that is enriched for hits.
KDM5B inhibitor: blocks human KDM5B histone demethylase activity; AID 1347165; Potency, µM (series often up to 57.7 µM), most hits filed as inhibitors; KDM5B demethylase, FDH-coupled NADH fluorescence (FDH is formaldehyde dehydrogenase); actives 2.6% (n = 220,000); active = well fitted inhibition curve with a large enough effect; note: nearly all actives have a fitted effect of over 70% in size
Target sequence (Q9UGL1 whole entry, looked up): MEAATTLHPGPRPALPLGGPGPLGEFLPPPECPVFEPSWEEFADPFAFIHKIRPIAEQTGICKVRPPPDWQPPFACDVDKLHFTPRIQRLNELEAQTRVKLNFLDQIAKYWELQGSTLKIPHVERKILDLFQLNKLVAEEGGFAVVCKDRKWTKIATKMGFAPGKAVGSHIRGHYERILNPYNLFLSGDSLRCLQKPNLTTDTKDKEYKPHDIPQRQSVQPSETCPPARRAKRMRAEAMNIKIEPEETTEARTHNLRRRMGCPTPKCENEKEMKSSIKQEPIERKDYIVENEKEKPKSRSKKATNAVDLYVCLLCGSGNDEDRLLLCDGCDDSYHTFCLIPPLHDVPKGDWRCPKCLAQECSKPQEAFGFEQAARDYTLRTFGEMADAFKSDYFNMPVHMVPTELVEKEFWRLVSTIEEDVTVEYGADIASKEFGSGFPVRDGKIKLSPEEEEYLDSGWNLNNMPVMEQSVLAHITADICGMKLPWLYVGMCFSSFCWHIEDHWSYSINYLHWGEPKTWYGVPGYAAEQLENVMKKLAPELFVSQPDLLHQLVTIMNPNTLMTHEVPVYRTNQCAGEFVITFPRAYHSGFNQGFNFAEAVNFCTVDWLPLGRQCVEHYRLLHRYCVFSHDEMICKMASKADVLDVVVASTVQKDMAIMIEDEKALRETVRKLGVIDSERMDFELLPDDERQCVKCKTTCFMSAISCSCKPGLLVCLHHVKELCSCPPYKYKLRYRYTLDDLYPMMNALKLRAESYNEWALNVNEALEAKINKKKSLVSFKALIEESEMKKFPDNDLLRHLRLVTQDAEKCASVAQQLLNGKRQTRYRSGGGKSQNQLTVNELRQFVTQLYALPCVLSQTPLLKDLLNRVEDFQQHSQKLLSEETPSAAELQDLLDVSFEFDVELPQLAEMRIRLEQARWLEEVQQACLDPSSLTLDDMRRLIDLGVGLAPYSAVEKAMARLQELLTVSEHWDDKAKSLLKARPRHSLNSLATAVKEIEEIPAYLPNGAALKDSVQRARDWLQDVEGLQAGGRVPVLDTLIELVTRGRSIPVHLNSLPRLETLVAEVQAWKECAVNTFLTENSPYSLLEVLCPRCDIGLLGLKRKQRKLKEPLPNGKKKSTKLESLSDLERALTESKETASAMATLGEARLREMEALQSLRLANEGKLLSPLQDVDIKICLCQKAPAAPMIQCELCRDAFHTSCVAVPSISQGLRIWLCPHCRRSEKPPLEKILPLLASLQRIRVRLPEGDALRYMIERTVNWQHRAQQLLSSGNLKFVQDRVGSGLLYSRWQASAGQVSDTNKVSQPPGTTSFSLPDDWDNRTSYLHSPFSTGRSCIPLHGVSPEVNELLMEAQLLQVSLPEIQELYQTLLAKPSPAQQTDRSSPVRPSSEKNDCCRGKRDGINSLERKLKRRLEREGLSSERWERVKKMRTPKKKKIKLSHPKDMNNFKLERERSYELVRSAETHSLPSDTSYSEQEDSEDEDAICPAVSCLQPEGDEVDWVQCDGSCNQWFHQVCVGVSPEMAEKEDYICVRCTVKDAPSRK
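Measured: NADH fluorescence change, 30 min, RT. System: KDM5BΔAP 200 nM final, H3K4me3 peptide, α-KG, Fe(II), ascorbate, NAD⁺ plus FDH, pH 7.5 HEPES. Compounds: titrated, 10 min pre-incubation with enzyme.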
Numbers stand for hits; . = inactive.

SMILES	KDM5B inhibitor
Cn1ccc2c(C(=O)NCc3cccnc3)nc(-c3ccncc3)cc21	.
CCCCc1c(C)[nH]n(-c2nc(C)c(C(=O)Nc3cccc(OC)c3)s2)c1=O	.
O=C(O)CCC(=O)N[C@H]1CCN2C(=O)c3cc(-c4ccccc4F)ccc3NC(=O)[C@H]12	.
Cc1cc(C(=O)N2CCN(C(=O)C(C)C)CC2)c2ccccc2n1	.
CC(=O)Nc1ccc(NC(=O)c2cnn(-c3ccccc3F)c2C)cc1C	.
Cc1noc(C)c1-c1cc2cc(CNC(C)C)oc2c(NC2CCN(C)CC2)n1	.
CC1(C(=O)NCc2cccc(F)c2)CCCCC(=O)N1 (stereo not drawn)	.
CC(C)OC(=O)CCNC(=O)c1ccc(CS(C)(=O)=O)cc1	.
CCCN1CCC(N2CCC(C(=O)Nc3cccc(-c4cccc(F)c4)c3)CC2)CC1	.
O=C(c1cc2ccccc2[nH]1)N1CCCC(n2cc(-c3nc(-c4ccccc4)no3)nn2)C1 (stereo not drawn)	18µM
CCCc1noc(-c2cccn3c(CNC(=O)c4ccccc4C)nnc23)n1	13µM
COc1ccc(-c2nc(C3CC(=O)N(c4ccc(C)cc4)C3)no2)c(OC)c1 (stereo not drawn)	25µM
c1cncc(Nc2cc3c(cn2)CN(Cc2ccsc2)CCN3)c1	.
O=C1N(Cc2ccccc2F)CCOC12CCN(Cc1ccc(F)cc1F)CC2	.
Fc1cc(F)cc(Cc2nc3nccc(-c4cccs4)n3n2)c1	25.1µM
NCC1CCCN(Cc2ccc(-c3nc(-c4ccncc4)cc(=O)[nH]3)cc2)C1 (stereo not drawn)	.
O=C(c1cc2ccccc2oc1=O)N1CCSC1c1ccc(Cl)cc1 (stereo not drawn)	.
COc1ccc(-c2ccc3c(c2)C(=O)N2CC[C@H](NS(=O)(=O)c4cccs4)[C@H]2C(=O)N3)cc1	22µM
COc1ccc(OCC2(C)COc3ccc(C(=O)Nc4ccccc4)cc3N2)cc1 (stereo not drawn)	28µM
Cc1cccc(-c2nc(CSc3nc4ccncc4[nH]3)c(C)o2)c1	.
CN(C)CC1(O)CCC2(CCN(S(=O)(=O)c3ccc(F)cc3)CC2)CC1	.
O=C(O)C1(c2ccccc2)CCN(S(=O)(=O)c2ccccc2)CC1	.
Cc1ccc(NC(=O)Nc2ccc(C)n(CC(=O)NC3CCCCC3)c2=O)cc1	.
CN1CCN(c2ccc(-c3cn(C)c(=O)n4cc(CNc5ccccc5)nc34)cn2)CC1	28.2µM
CCc1ccc2c(Cn3nc(C)c(C)c(C#N)c3=O)cc(=O)oc2c1	.
SMILES	KDM5B inhibitor
CCC(C)(C)C1CCC(NC(=O)Cn2nc(C(N)=O)c3ccccc3c2=O)CC1 (stereo not drawn)	.
Cc1ccc(-n2c(SCC(=O)Nc3ccc(Cl)cc3)nc3c(=O)[nH]cnc32)cc1	.
CCCCNC(=O)CC(c1cccc2c1OCO2)c1c[nH]c2c(CC)cccc12 (stereo not drawn)	.
CC(=O)c1cccc(NC(=O)Cn2c(Nc3cc(C)cc(C)c3)nc(C)cc2=O)c1	.
CN(CC1CCOC1)C(=O)c1ccc(F)c(Cl)c1 (stereo not drawn)	.
CC(NCC(=O)NC1(C#N)CCCCC1)c1ccc(Cl)cc1Cl (stereo not drawn)	.
COc1cccc(CC(=O)NC(C)C(=O)N2CCN(c3ccccn3)CC2)c1 (stereo not drawn)	25µM
Fc1ccc(C2Cn3nnc(-c4nc(-c5ccccc5Br)no4)c3CO2)cc1 (stereo not drawn)	.
O=C(NC1CCN(c2nc3ncccc3o2)CC1)c1ccccc1	35µM
O=C1COc2ccc(OCc3ccccc3)nc2CN1Cc1ccc(F)cc1	.
N#Cc1c(N)nc2c(c1-c1ccc(Br)cc1)CCCC2	.
CN(CC1CCOCC1)C(=O)CCc1ccccc1	.
CCCc1c/c(=N\O)oc2cc(C)c3c(C)c(C)oc3c12	.
CCCC1N=C2c3ccccc3N=C(SCC(=O)Nc3ccccc3)N2C1=O (stereo not drawn)	.
O=C(N[C@H]1CCN2C(=O)c3cc(-c4cccc(C(F)(F)F)c4)ccc3NC(=O)[C@@H]2C1)c1ccncc1	.
COc1cc(C(=O)NC2CCCc3ccccc32)ccc1C (stereo not drawn)	.
COc1ccc2c(C)c(CC(=O)Nc3ccc(F)cc3F)c(=O)oc2c1OC	.
CN1CCCCC12Cc1ccccc1CN(C(=O)C1CCCC1)C2 (stereo not drawn)	.
CNC(=O)NC(=O)C(C)Sc1ncc(-c2ccc(F)cc2)n1CC(C)C (stereo not drawn)	.
CN1CCCN(C(=O)CCC[C@H]2NC[C@@H]3C[C@H]2CN(Cc2ccccc2)C3)CC1	.
COc1ccc(C2NC(=S)NC(C)=C2C(C)=O)c(OC)c1 (stereo not drawn)	.
CN(Cc1nc2ccccc2n1C(F)F)S(=O)(=O)c1cc(Cl)ccc1Cl	.
CN1Cc2cccn2CC1CNC(=O)C1(S(=O)(=O)c2ccc(Cl)cc2)CC1 (stereo not drawn)	14µM
Cc1cc(C(F)F)n2ncc(C(=O)NCc3ccc(F)cc3)c2n1	.
CCCN1CCc2[nH]cnc2C12CCN(C(=O)c1cnn3ccccc13)CC2	25µM
SMILES	KDM5B inhibitor
COc1ccc(-c2nc(CSC(C)C(=O)NC(C)(C)C)co2)cc1 (stereo not drawn)	.
COc1cc2oc(=O)c(CC(=O)N3CCCC3)c(C)c2cc1OC	.
Cc1cccc(C(=O)c2c(C)c(CCC#N)n3ccccc23)c1	.
Cc1cccc(-c2noc([C@@H]3Cc4nc[nH]c4CN3C(=O)c3ccc(F)cc3)n2)c1	.
Cn1c(=O)c2ccnn2c2ccc(C(=O)NCC3CCN(Cc4cccc(F)c4)CC3)cc21	28µM
COCC(=O)N[C@H]1CCN2C(=O)c3cc(-c4cc(Cl)ccc4OC)ccc3NC(=O)[C@@H]2C1	.
CC(C)c1nc2c(c(-c3ccc(Cl)cc3)n1)CCN(CC1CCCCC1)CC2	35.5µM
CC(=O)NCc1ccc(-c2csc(Nc3cc(C)ccc3C)n2)o1	.
COC(=O)CNC(=O)c1nc(C(C)(C)C)c2cnccn12	112µM
CNC(=O)N1CCC(Oc2ncccc2C(=O)N(C)C)C1 (stereo not drawn)	.
COc1ccc(-c2noc([C@@H](C)NC(=O)COc3ccccc3)c2C(=O)O)cc1	.
Cc1ccc(C(=O)N2CCCCCNC(=O)[C@@H]3CCC[C@@H]32)cn1	.
Cc1ccc(C2Cn3nnc(C(=O)N4CCC(C(=O)Nc5ccc(F)c(F)c5)CC4)c3CO2)cc1 (stereo not drawn)	.
CCC(C)NC(=O)C(NC(=O)c1cccc(OC)c1)C1CCN(C(=O)CC(C)(C)C)CC1 (stereo not drawn)	.
COc1cccc(Nc2cc3c(cn2)CN(Cc2ccncc2)CCN3)c1	.
Cn1ncc2c(C(=O)N3CCOCC3)cc(-c3cccnc3)nc21	.
CC(C)(C)SCC(=O)N1CCCC(O)C1 (stereo not drawn)	.
COc1ccc(CNc2ccccc2)cc1	.
O=C(NCc1cccc(Cl)c1)c1noc(-c2ccc3c(c2)OCO3)n1	28µM
CCC1CCc2sc(C(=O)N3CCN(c4ncccn4)CC3)cc2C1 (stereo not drawn)	.
CC(=O)/C=C/c1c(C)oc2ccccc12	.
Cc1ccc(-n2c(C3CCN(C(=O)c4nn(C)c5ccccc45)CC3)n[nH]c2=O)cc1	.
COC(=O)CNC(=O)c1nc(-c2ccc(Cl)cc2Cl)c2ccccn12	89µM
